Data as given in PubChem BioAssay AID602478 (National Center for Advancing Translational Sciences (NCATS), 2012).
Results filed as inconclusive are left out. A number with no mark means an inactive call. Activity calls are given as the source filed them. Calls come from the whole dose curve; as a rule, active = well fitted activation curve with a large enough effect; inconclusive = small, poorly fitted or top-dose-only effect; inactive = flat fitted curve, though single readings scatter.

Each compound was assayed against Luciferin 4-monooxygenase (Photinus pyralis) (UniProt P08659) (assay: FLuc inhibitory activity for the follow-up compounds in a cell-based translational read-through assay (72 hour incubation)). Details: GripTite 293 FLucUGA read-through, luminescence; series mostly up to 38.3 µM; activation (luciferase signal increase): at the top concentration.
Chain of Luciferin 4-monooxygenase (Photinus pyralis) (P08659 whole entry, looked up): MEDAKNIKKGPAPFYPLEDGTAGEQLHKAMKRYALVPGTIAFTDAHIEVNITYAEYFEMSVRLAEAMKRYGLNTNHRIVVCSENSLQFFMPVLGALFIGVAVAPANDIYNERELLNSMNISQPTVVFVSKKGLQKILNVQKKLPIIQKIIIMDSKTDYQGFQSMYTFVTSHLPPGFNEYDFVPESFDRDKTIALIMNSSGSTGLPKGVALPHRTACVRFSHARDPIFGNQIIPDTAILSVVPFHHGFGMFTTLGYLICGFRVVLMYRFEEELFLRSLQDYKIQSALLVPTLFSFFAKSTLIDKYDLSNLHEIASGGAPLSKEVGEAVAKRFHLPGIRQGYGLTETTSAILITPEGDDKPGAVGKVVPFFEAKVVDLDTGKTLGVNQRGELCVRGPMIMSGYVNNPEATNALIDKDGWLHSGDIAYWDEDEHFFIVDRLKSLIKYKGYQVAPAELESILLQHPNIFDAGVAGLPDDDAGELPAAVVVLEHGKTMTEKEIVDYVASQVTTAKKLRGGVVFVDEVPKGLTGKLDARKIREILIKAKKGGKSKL
Source text: NCGC Assay Overview: Firefly (Photinus pyralis) luciferase is one of the most commonly used transcriptional reporters. It is considered one of the more dynamically responsive reporters - that is, responsive to changes in reporter transcription - as it requires no post-translational modifications and is enzymatically active directly after protein synthesis (Wood, 1998). With no endogenous expression in mammalian cells and without the requirement of external excitation, it offers very little background signal, thus generally providing excellent signal to background for most assays. Previous profiling work to determine the prevalence of compounds that affect FLuc enzymatic activity (PubChem AID 411) identified that ~3% of the MLSMR library (then at ~72K) inhibited FLuc (Auld et al., 2008). […] Of the compounds identified in this profile that inhibited FLuc, 151 compounds were selected for further analysis, in an effort to better understand their mode of inhibiting FLuc. The assay described here was to determine the activity of the compounds in a cell-based firefly luciferase reporter gene assay originally designed to identify compounds that enchanced translational read-through of a FLuc cDNA that contained a premature stop codon (Auld et al., 2009; Auld et al., 2010). Compounds that enhance translational read-through or compounds that stabilize FLuc intracellularly are identified as active compounds in the assay.
NCGC Assay Protocol Summary: Reagents: Transient transfection of FlucUGA construct: TransFast Transfection Reagent (Promega #E2431); FLucUGA construct (refer to Auld et al., 2009) #GripTite 293 MSR Cell Line (Invitrogen #R795-07) #Complete growth media: DMEM (Invitrogen #11965), 10% HIFBS, 0.1mM MEM NEAA, 5mL/L pen-strep (of 5000U/mL stock), 600ug/mL Geneticin #Assay media: DMEM without phenol red (Invitrogen #21063), 5% charcoal-stripped HIFBS (Hyclone #SH30071.03), 0.1mM MEM NEAA In-house detection reagent: 300mM Tris-HCl, 300mM Trizma base, 300mM MgCl, 1% Triton-X100, 5mM DTT, 500uM Coenzyme A trilithium salt (Sigma #C3019),450uM ATP (Sigma #A7699), 1mM D-luciferin sodium salt monohydrate (Biosynth #L8240) Control compounds used were two known firefly luciferase inhibitors (3-(5-(3-chlorophenyl)-1,2,4-oxadiazol-3-yl)benzoic acid and 5-(2-fluorophenyl)-3-phenyl-1,2,4-oxadiazole), and DMSO. Assay Summary: Transient transfection of FlucUGA construct: Day 1: GripTite cells were plated in T175 flasks at a density of 1.75 x 10^7 cells/T175 flask in complete growth media without Geneticin and allowed to grow ON in a 37 degrees Celsius incubator. Day 2: Cells in T175 flask were transfected - with 10ug of DNA and 30uL Transfast in 12mL complete growth media without serum and without Geneticin for 4 hours at 37 degrees Celsius. After incubation, cells were trypsinized, spun down, and resuspended to a concentration of 3.3 x 10^5 cells/mL in assay media. 6uL of cells in assay buffer were dispensed at 2000cells/well (3.3 x 10^5 cells/mL) into Greiner solid-white TC-treated 1536-well plates using a Multidrop Combi (Thermo Fisher Scientific). Plates were incubated for one hour at 37 degree Celsius, 95% humidity, 5% CO2. These assay plates were then treated with 23nL of compound or DMSO using a Kalypsys pin tool, which allows for delivery of a 12-point titration of each compound to the assay plate, with a final compound concentration ranging from approximately ~38uM to 0.2nM. Assay plates were then incubated for 72 hours. After incubation, plates were washed three times with DPBS (7uL/well). After the third wash, 6uL of DPBS was added to each well. 3uL of 3X luciferase detection reagent was then added to each well using a flying reagent dispenser (FRD). After a 15 minute incubation to allow for cell lysis, luciferase activity was measured using a ViewLux CCD imager (PerkinElmer), with an average exposure time of 2-12 seconds.

Q: For `COc1cccc(OC)c1C(=O)Nc1cccc(C(=O)Nc2cccc(C(=O)O)c2)c1`, which “activation (luciferase signal increase)” value is on record?
A: Its value is 5.11%.

Q: With `Cc1ccc(C(=O)Nc2ccc(C(=O)O)cc2)cc1S(=O)(=O)NCc1ccccc1` as the compound, how does the “activation (luciferase signal increase)” value read?
A: The value was 2.78%.

Q: `c1ccc2sc(-c3ccc4c(c3)OCO4)nc2c1` was tested. Which Potency did it give?
A: The Potency was 1790 nM (active).

Q: For `O=C(O)c1cccc(NC(=O)c2ccc(Cl)c(S(=O)(=O)N3CCCCCC3)c2)c1`, which Potency is on record?
A: The Potency was 283 nM (active).

Q: Which “activation (luciferase signal increase)” value does the source give for `O=C(O)c1ccccc1NC(=O)c1ccccc1Nc1ccccc1` here?
A: The value was 2.54%.

Q: Which “activation (luciferase signal increase)” value does the source give for `COc1ccc(CC(=O)Nc2cccc(C(=O)Nc3ccccc3C(=O)O)c2)cc1OC` here?
A: The value was 11.8%.

Q: How did the Potency turn out when `Cc1ccc(C(=O)O/N=C(\N)c2ccccn2)cc1` was run?
A: Its Potency is 2250 nM (active).

Q: How did the Potency turn out when `Oc1ccc(-c2nc3ccccc3s2)c(O)c1` was run?
A: Its Potency is 12600 nM (active).

Q: For `Cc1ccc(C(=O)Nc2cccc(C(=O)O)c2)cc1S(=O)(=O)N1CCOCC1`, which Potency is on record?
A: Its Potency is 11300 nM (active).

Q: For `COc1cccc(-c2nc3ccccc3s2)c1`, which Potency is on record?
A: Its Potency is 3560 nM (active).

Q: For `Cc1c(NS(C)(=O)=O)cccc1-c1nc2ccccc2s1`, which “activation (luciferase signal increase)” value is on record?
A: The value was -0.265%.

Q: With `O=C(Nc1ccccc1C(=O)O)c1cc(S(=O)(=O)Nc2ccccc2)ccc1Cl` as the compound, how does the “activation (luciferase signal increase)” value read?
A: The value was 2.25%.

Q: With `O=C(Cc1ccc(Cl)cc1)Nc1cccc(C(=O)Nc2ccccc2C(=O)O)c1` as the compound, how does the “activation (luciferase signal increase)” value read?
A: Its value is 1.21%.

Q: For `COc1ccc(C(=O)Nc2ccccc2C(=O)N/N=C/c2ccc(O)c(OC)c2)cc1`, which “activation (luciferase signal increase)” value is on record?
A: Its value is -2.18%.

Q: For `O=C(Nc1ccccc1C(=O)O)c1ccc(NC(=O)C2CCCO2)cc1` (stereo not given), which “activation (luciferase signal increase)” value is on record?
A: Its value is 3.56%.

Q: For `O=C(O)c1cccc(NC(=O)c2ccccc2NC(=O)c2ccco2)c1`, which “activation (luciferase signal increase)” value is on record?
A: Its value is 10.3%.

Q: `O=C(Nc1ccc(Cl)cc1-c1nc2ccccc2s1)c1ccco1` was tested. Which “activation (luciferase signal increase)” value did it give?
A: Its value is 9.31%.

Q: How did the Potency turn out when `COc1ccc(-c2cccc(C(=O)Nc3cccc(C(=O)O)c3)c2)cc1` was run?
A: The Potency was 12600 nM (active).

Q: Which Potency does the source give for `CN(C)c1cccc(C(=O)Nc2ccc(-c3nc4ccccc4s3)cc2)c1` here?
A: The Potency was 1790 nM (active).

Q: `O=C(Cc1ccccc1)Nc1ccccc1C(=O)Nc1ccc(C(=O)O)cc1` was tested. Which “activation (luciferase signal increase)” value did it give?
A: Its value is 9.41%.

Q: With `O=C(Nc1ccc(-c2nc3ccccc3s2)cc1)C1=COCCO1` as the compound, how does the Potency read?
A: The Potency was 318 nM (active).

Q: Which “activation (luciferase signal increase)” value does the source give for `O=C(Cc1ccccc1)Nc1ccc(C(=O)Nc2ccccc2C(=O)O)cc1` here?
A: The value was -3.79%.

Q: `O=C(Nc1cccc(-c2nc3ccccc3s2)c1)C1=COCCO1` was tested. Which “activation (luciferase signal increase)” value did it give?
A: Its value is 9.49%.

Q: For `CCCOc1cccc(C(=O)Nc2ccc(-c3nc4ccccc4s3)c(Cl)c2)c1`, which “activation (luciferase signal increase)” value is on record?
A: Its value is 10.8%.

Q: For `CCOc1ccc2nc(NC(=O)c3cc([N+](=O)[O-])ccc3N3CCOCC3)sc2c1`, which “activation (luciferase signal increase)” value is on record?
A: Its value is -8.35%.

Q: With `O=C(O)c1cccc(NC(=O)c2ccc(S(=O)(=O)c3ccccc3)cc2)c1` as the compound, how does the “activation (luciferase signal increase)” value read?
A: Its value is -1.83%.

Q: Which “activation (luciferase signal increase)” value does the source give for `O=C(Nc1ccccc1C(=O)O)c1cccc(S(=O)(=O)N2CCCC2)c1` here?
A: Its value is 4.36%.

Q: With `Nc1ccc2nc(-c3ccccc3)sc2c1` as the compound, how does the Potency read?
A: The Potency was 1130 nM (active).

Q: `O=C(COC(=O)c1ccccc1[N+](=O)[O-])c1ccc2c(c1)OCO2` was tested. Which “activation (luciferase signal increase)” value did it give?
A: The value was 3.99%.

Q: Which Potency does the source give for `Nc1ccc(-c2nc3ccc(N)cc3s2)cc1` here?
A: Its Potency is 4000 nM (active).

Q: `COc1ccccc1C(=O)Nc1ccc(C(=O)O)cc1` was tested. Which “activation (luciferase signal increase)” value did it give?
A: The value was 6.84%.

Q: With `COc1ccc2nc(NC(=O)CCc3nc(-c4ccccc4F)no3)sc2c1` as the compound, how does the “activation (luciferase signal increase)” value read?
A: The value was 13.1%.

Q: Which Potency does the source give for `Nc1ccc(-c2nc3ccc(C(=O)O)cc3s2)cc1` here?
A: The Potency was 159 nM (active).

Q: `O=C(O)c1ccc(NC(=O)c2cccc(C(=O)Nc3ccc(C(=O)O)cc3)c2)cc1` was tested. Which “activation (luciferase signal increase)” value did it give?
A: Its value is -0.0974%.

Q: Which “activation (luciferase signal increase)” value does the source give for `Cc1c(NC(=O)c2cccs2)cccc1-c1nc2ccccc2s1` here?
A: Its value is 17.8%.

Q: Which Potency does the source give for `Nc1ccc(-c2nc3cc(N)ccc3s2)cc1` here?
A: The Potency was 22500 nM (active).

Q: With `Cc1ccc(C(=O)Nc2cccc(C(=O)O)c2)cc1S(=O)(=O)N1CCCCC1` as the compound, how does the Potency read?
A: The Potency was 3180 nM (active).

Q: How did the “activation (luciferase signal increase)” value turn out when `COc1ccccc1C(=O)Nc1ccc(C(=O)Nc2ccccc2C(=O)O)cc1` was run?
A: The value was 2.81%.

Q: How did the “activation (luciferase signal increase)” value turn out when `CC(C)C(=O)Nc1cccc(C(=O)Nc2ccccc2C(=O)O)c1` was run?
A: The value was 6.56%.

Q: For `Cc1cccc(C(=O)Nc2ccc(-c3nc4ccccc4s3)cc2Cl)c1`, which “activation (luciferase signal increase)” value is on record?
A: Its value is 5.41%.
